Rows were chosen to be rich in hits. Some 9.6% of all compounds tested hit in one or more screens of this group.
Insulin prom up: MIN6 insulin promoter up-regulation | z-score at 5 µM | MIN6 insulin promoter-GFP reporter, high-content imaging; active compounds read high | 0.3% of 190,000 active;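 active = z-score above 3 at 5 µM with at least 500 cells counted in the well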
INS promoter inh: TRM-6 insulin promoter activity inhibition; 0.9% of 130,000 active; inhibition, % at 2 µM; TRM-6 cells (human fetal islet line), insulin promoter-eGFP reporter, imaging; reporter expression induced with tamoxifen;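 active = inhibition above the mean plus 3 SD, with well images judged a real hit on visual review, cut at about 60% in these data, passing the limit was not always enough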
Lmaj promast: Leishmania major promastigote growth inhibition; 9% of 200,000 active; inhibition, % at 10 µM; Leishmania major promastigotes, resazurin fluorescence viability; in the data active = inhibition above about 50%;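 note: promastigotes grown with compound for 44 hours at 28 °C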
Autophagy HCS: modulators of autophagy; calls only at 10 µM (by protocol); MEF GFP-LC3 puncta imaging; test concentration mostly 10 µM; 0.98% of 190,000 active;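 active = percentage of spot-positive cells more than 3 SD above its plate mean, without a fluorescence outlier flag or 80% toxicity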
HCT116 PTEN-null: growth suppressors of cells with PTEN tumor suppressor deletion | 1.2% of 140,000 active | HCT116 PTEN-null viability, CellTiter-Glo, 60 h; active compounds read low | viability, % at 10 µM;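 active = viability at or below a set limit, 4 SD under the median of all tested compounds, cut at about 3.7% in these data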;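 note: PTEN knockout HCT116 line with beta catenin targeted HCT116 as companion control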
bCat KO growth: beta-catenin-lacking colon tumor cell growth suppression; viability, % at 10 µM; AID 818; 1.5% of 140,000 active; HCT116 beta-catenin knockout viability, CellTiter-Glo, 60 h; active compounds read low;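 active = viability at or under a set limit, the compound median less 4 SD, cut at about 6% in these data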
Numbers stand for hits; n = inactive; u = inconclusive; x = no result shown; + = active, no number.

SMILES	Insulin prom up	INS promoter inh	Lmaj promast	Autophagy HCS	HCT116 PTEN-null	bCat KO growth
CCN1C/C(=C/c2ccc(OC)c(O)c2)C(=O)/C(=C/c2ccc(OC)c(O)c2)C1	u	x	100	+	x	x
CCCCCC(=O)c1ccc(O)cc1O	n	x	n	n	x	x
COc1ccc(CNC(=O)NC2CCCCC2)cc1	n	n	n	n	n	n
O=C(COc1ccccc1C(=O)c1cnn(-c2ccccc2)c1)Nc1ccc2ccccc2c1	n	x	n	n	n	n
CC(=O)Nc1ccc(/C=N/Nc2nc3ccccc3[nH]2)cc1	n	x	100	n	n	n
CCOC(=O)Nc1nc(-c2ccccc2)c(C(=O)c2ccccc2)s1	n	n	n	+	n	n
O=[N+]([O-])c1ccc(Oc2cccc(F)c2)c2ccncc12	n	n	n	+	n	n
CCCC(=O)Nc1nnc(CCN2CCCCC2)s1	n	n	n	n	n	n
O=C(NC1=NCCS1)c1cccc(S(=O)(=O)N2CCc3ccccc32)c1	n	x	n	n	x	x
CCOC(=O)c1c(NC(=O)COc2cccc3c2CCN(C)C3=O)sc2c1CCC2	n	n	80	n	n	n
O=C1/C(=C/c2cccc([N+](=O)[O-])c2)CCc2ccccc21	n	n	95	n	2.0	3.2
COc1ccc(-c2nc(/C=C3\C(C)=Nc4ccccc43)c(O)o2)cc1	n	x	n	+	x	x
O=C(NC(=S)Nc1nc(-c2cccc([N+](=O)[O-])c2)cs1)c1cc(Cl)ccc1Cl	n	x	n	n	x	x
O=C(Nc1cc(Oc2ccccc2)cc([N+](=O)[O-])c1)C12CC3CC(C1)CC(n1cnc(Cl)n1)(C3)C2	n	x	80	n	n	n
COc1cccc(N2CCN(c3ncccn3)CC2)c1	3.1	x	n	n	x	n
COc1ccccc1-n1c(SCC(=O)Nc2cc(C)on2)nc2c(c1=O)SCC2	n	n	n	+	x	x
CCCCN(C)C1=Nc2cccc3cccc1c23	x	75.3	56.9	n	n	n
CNC(=O)C1CCCN1S(=O)(=O)c1ccc(OC)cc1 (centres undefined)	n	n	n	n	n	n
Nc1ccc(O)cc1C(=O)OCC(=O)c1ccc(C2CCCCC2)cc1	n	n	59.6	n	n	n
Cc1cc(CN(C)Cc2cn(C)nc2-c2ccc(Oc3ccccc3)cc2)on1	n	x	x	x	x	x
C=CCc1ccc(OCCN2CCc3ccccc3C2)c(OC)c1	n	x	83.2	n	x	x
Cc1ccc2[nH]cc(CCNC(=O)CN3C(=O)c4ccccc4C3=O)c2c1	n	n	n	n	n	n
COc1ccc(C2C=C(c3cccs3)Nc3nc(CCCO)nn32)cc1 (centres undefined)	5.8	n	n	n	n	n
Cc1cc2cc3c(cc2nc1SCC(=O)N1c2ccccc2CC1C)OCO3 (centres undefined)	n	n	n	n	n	n
O=C(COC(=O)c1cc(S(=O)(=O)N2CCOCC2)ccc1O)Nc1cc(S(=O)(=O)N2CCCC2)ccc1Cl	n	x	x	x	x	x
SMILES	Insulin prom up	INS promoter inh	Lmaj promast	Autophagy HCS	HCT116 PTEN-null	bCat KO growth
COc1ccc(-c2csc(NC(=O)C3CCCCN3S(=O)(=O)c3ccccc3)n2)cc1 (centres undefined)	n	n	69.5	n	n	n
CCC(O)CNc1nc(-n2nc(C)cc2C)nc2sc3c(c12)CCCC3 (centres undefined)	n	x	x	x	x	x
Cc1cccc(N2C(=O)CC(N3CCN(c4ccccc4)CC3)C2=O)c1 (centres undefined)	n	x	n	n	n	n
O=C(Nc1ccccc1F)C(=Cc1sc(N2CCOCC2)nc1-c1ccccc1)C(=O)Nc1ccccc1F	n	x	53	n	n	n
O=C(CCC(=O)OCC(=O)c1cccc([N+](=O)[O-])c1)NC1CCCCC1	n	x	x	x	x	x
c1ccc(CN2CCN(c3nc(-c4ccccn4)nc4ccccc34)CC2)cc1	u	x	100.3	n	n	n
O=C(COc1ccc([N+](=O)[O-])cc1)N/N=C/c1ccccn1	n	x	n	n	n	n
CCOC(=O)C(CCCP(=O)(c1ccccc1)c1ccccc1)(NC(C)=O)C(=O)OCC	n	x	x	x	x	x
C=CCc1ccc(OCCCCN2CC(C)OC(C)C2)c(OC)c1 (centres undefined)	x	n	98.5	n	n	n
O=C(O)c1cc2c(s1)-c1ccccc1OC2	x	x	n	n	n	n
